For 13 compounds, Potency and activity change results are on record in PubChem BioAssay (Tox21).

A short description of assay [1]: qHTS assay to identify small molecule antagonists of the glucocorticoid receptor (GR) signaling pathway - cell viability counter screen (AID 720693; note: nearly all actives have a fitted effect of over 55% in size). (In general: qHTS replaces the single test concentration by a dilution series.)
Assay [2] is described as follows: qHTS assay for identifying genotoxic compounds that show differential cytotoxicity against isogenic chicken DT40 cell lines with known DNA damage response pathways - wild type cell line (AID 743012). Note: nearly all actives have a fitted effect of over 60% in size. Note: potency is the fitted concentration of half-maximal effect. Put shortly:
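Cytotoxicity in repair-proficient parental chicken DT40 cells serves as the comparator for Rad54/Ku70- and Rev3-deficient lines. Cells were exposed to compounds for 40 h at 37 C/5% CO2, and ATP-based luminescence (CellTiter-Glo) measured viability.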

The nature of assay [3]: qHTS assay for identifying genotoxic compounds that show differential cytotoxicity against isogenic chicken DT40 cell lines with known DNA damage response pathways - Rev3 mutant cell line (AID 743014). Note: nearly all actives have a fitted effect of over 55% in size. Note: potency is the fitted concentration of half-maximal effect.
Assay [4] can be described thus: qHTS assay for identifying genotoxic compounds that show differential cytotoxicity against isogenic chicken DT40 cell lines with known DNA damage response pathways - Rad54/Ku70 mutant cell line (AID 743015). Note: nearly all actives have a fitted effect of over 60% in size. Note: potency is the fitted concentration of half-maximal effect.
Assay [5] in a line: qHTS assay to identify small molecule antagonists of the androgen receptor (AR) signaling pathway - cell viability counter screen (AID 743033; note: nearly all actives have a fitted effect of over 45% in size).
Assay [6] in a line: qHTS assay to identify small molecule antagonists of the androgen receptor (AR) signaling pathway using the MDA cell line - cell viability counter screen (AID 743041; note: nearly all actives have a fitted effect of over 45% in size). A digest of the protocol: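 Cytotoxicity counter screen: MDA-kb2 AR-luc cells, compound + R1881, 16 h, 37C, 0% CO2; CellTiter-Fluor added at 15.5 h, fluorescence read after 30 min.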
Assay [7] can be described thus: qHTS assay to identify small molecule antagonists of the thyroid receptor (TR) signaling pathway - cell viability counter screen (AID 743064). Note: nearly all actives have a fitted effect of over 50% in size. Put shortly: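 Viability of T3-stimulated (1 nM final) GH3.TRE-Luc cells is measured by CellTiter-Fluor fluorescence after 23.5 h compound exposure at 37 °C plus 30 min reagent incubation.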
Assay [8] in a line: qHTS assay to identify small molecule antagonists of the thyroid receptor (TR) signaling pathway (AID 743065). Note: nearly all actives have a fitted effect of over 55% in size. A digest of the protocol:
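GH3.TRE-Luc rat pituitary cells (two TREs driving luciferase) were dosed with compound, then stimulated with 1 nM T3 (final) for 23.5 h at 37 C. ONE-Glo luminescence was the read-out, with CellTiter-Fluor fluorescence as the cytotoxicity counter-screen.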

The test system of assay [9] is thyroid hormone receptor (rat, GH3 cells). Kind of assay: qHTS assay to identify small molecule agonists of the thyroid receptor (TR) signaling pathway (AID 743066; calls by dose curve).
The target in assay [10] is Estrogen receptor (Homo sapiens) (UniProt P03372). The assay can be described thus: qHTS assay to identify small molecule antagonists of the estrogen receptor alpha (ER-alpha) signaling pathway (AID 743069; active = well fitted curve in the direction sought with a large enough effect in the signal ratio in the repeat runs, not every such curve was filed as active; inconclusive = weak or mixed curves, or effect the other way; inactive = no such curve, though single readings can be large or run the other way; the % refers to the signal ratio). Put shortly:
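Beta-lactamase FRET fluorescence is read after 2 hr at room temperature with LiveBLAzer B/G substrate. Before that, ER-alpha-bla HEK293 cells sit 4 hr after plating, then receive compound plus 17beta-estradiol and incubate 18 hr at 37C.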

Assay [11] can be described thus: qHTS assay to identify small molecule antagonists of the estrogen receptor alpha (ER-alpha) signaling pathway - cell viability counter screen (AID 743074; calls by dose curve;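 note: HEK293 cells carrying ER-alpha-UAS-bla reporter stimulated with 17beta-estradiol; nearly all actives have a fitted effect of over 45% in size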).
Assay [12] has as its target Estrogen receptor (Homo sapiens) (UniProt P03372). Kind of assay: qHTS assay to identify small molecule agonists of the estrogen receptor alpha (ER-alpha) signaling pathway (AID 743075; calls by dose curve;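 note: HEK293 GripTite cells with ER-alpha and UAS-driven beta-lactamase reporter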; note: potency is the fitted concentration of half-maximal effect).
Assay [13] shares this target. The assay can be described thus: qHTS assay to identify small molecule agonists of the estrogen receptor alpha (ER-alpha) signaling pathway using the BG1 cell line (AID 743079). Note: nearly all actives have a fitted effect of over 20% in size. Note: potency is the fitted concentration of half-maximal effect. The following applies: BG1Luc4E2 cells, ERE-luciferase agonist, 22 h; activation: at 70.3 µM (top of the series) unless noted.
Assay [14] can be described thus: qHTS assay to identify small molecule antagonists of the estrogen receptor alpha (ER-alpha) signaling pathway using the BG1 cell line (AID 743080; calls by dose curve;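 note: BG1 cells stimulated with 17beta-estradiol alongside compound; nearly all actives have a fitted effect of over 25% in size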; note: potency is the fitted concentration of half-maximal effect). Put shortly:
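BG1-Luc-4E2 cells (endogenous full-length ER-alpha, 4xERE luciferase) hormone-starved 5 days in charcoal-stripped FBS, plated 4,000/well for 24 h, then compound plus 17beta-estradiol for 21.5 h at 37 C; ONE-Glo luminescence read.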

Assay [15] can be described thus: qHTS assay to identify small molecule antagonists of the estrogen receptor alpha (ER-alpha) signaling pathway using the BG1 cell line - cell viability counter screen (AID 743081).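 Note: compound given together with 17beta-estradiol as the ER stimulus; nearly all actives have a fitted effect of over 45% in size.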
The next assay concerns the target Aromatase (Homo sapiens) (UniProt P11511). The assay can be described thus: qHTS assay to identify aromatase inhibitors (AID 743083). Note: nearly all actives have a fitted effect of over 55% in size. Note: potency is the fitted concentration of half-maximal effect.
For assay [16], the target named is Androgen receptor (Homo sapiens) (UniProt P10275). Kind of assay: qHTS assay to identify small molecule antagonists of the androgen receptor (AR) signaling pathway (AID 743035; active = well fitted inhibition curve with a large enough effect in the signal ratio in the repeat runs, not every such curve was filed as active; inconclusive = weak or mixed curves, or effect the other way; inactive = no such curve, though single readings can be large or run the other way; the % refers to the signal ratio). Put shortly: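 Steps: seed AR-UAS-bla GripTite HEK293 cells, incubate 4 h at 37C; pin in test compound, then add agonist R1881; incubate 16 h at 37C; add LiveBLAzer B/G FRET substrate, 2 h at room temperature; read fluorescence.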

Assay [17] shares this target. Kind of assay: qHTS assay to identify small molecule agonists of the androgen receptor (AR) signaling pathway (AID 743036; active = well fitted activation curve with a large enough effect in the signal ratio in the repeat runs, with a control signal flat, not every such curve was filed as active; inconclusive = weak or mixed curves, or effect the other way; inactive = no such curve, though single readings can be large or run the other way; the % refers to the signal ratio). Put shortly:
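Screening used 2,000 AR-bla HEK293 cells per well, treated 16 h at 37C with test compounds in DMSO alongside positive and DMSO-only controls; beta-lactamase activity was then read by LiveBLAzer B/G FRET fluorescence after 2 h at room temperature.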

Assay [18] has the same target. The assay can be described thus: qHTS assay to identify small molecule agonists of the androgen receptor (AR) signaling pathway using the MDA cell line (AID 743040; note: nearly all actives have a fitted effect of over 20% in size). The following applies: MDA-kb2 AR-luc cells, MMTV luciferase, 16 h, stronger effect = higher value. Put shortly: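 Luciferase read-out, ONE-Glo, 30 min RT. Cells: MDA-kb2 AR-luc, MMTV promoter with AR and GR response elements. Compound exposure 16 h, 37C, 0% CO2, after 5 h pre-incubation. qHTS agonist mode.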

The target is the same in assay [19]. Kind of assay: qHTS assay to identify small molecule antagonists of the androgen receptor (AR) signaling pathway using the MDA cell line (AID 743042; note: nearly all actives have a fitted effect of over 55% in size). A digest of the protocol:
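MDA-kb2 breast carcinoma cells carrying MMTV-luciferase (AR/GR responsive) were co-treated with compounds and the agonist R1881 for 16 h at 37C. Inhibition read as ONE-Glo luminescence; CellTiter-Fluor fluorescence measured in parallel for cytotoxicity.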

Molecules are shown by their SMILES. Where “and” joins values, the source holds several entries; their conditions need not be identical. Equal values may be shown once. More than one record can exist for a structure, and the calls need not agree. Calls of active or inactive are those of the source. Unless noted, calls come from the whole dose curve; as a rule, active = well fitted curve in the direction sought with a large enough effect in the repeat runs; inconclusive = weak or mixed curves; inactive = no such curve, though single readings can be large; an effect the other way counts as inactive or inconclusive.
% is set by controls: 0 for no effect and ±100 for the full control effect.

Sequence of Estrogen receptor (Homo sapiens) (P03372 whole entry, looked up): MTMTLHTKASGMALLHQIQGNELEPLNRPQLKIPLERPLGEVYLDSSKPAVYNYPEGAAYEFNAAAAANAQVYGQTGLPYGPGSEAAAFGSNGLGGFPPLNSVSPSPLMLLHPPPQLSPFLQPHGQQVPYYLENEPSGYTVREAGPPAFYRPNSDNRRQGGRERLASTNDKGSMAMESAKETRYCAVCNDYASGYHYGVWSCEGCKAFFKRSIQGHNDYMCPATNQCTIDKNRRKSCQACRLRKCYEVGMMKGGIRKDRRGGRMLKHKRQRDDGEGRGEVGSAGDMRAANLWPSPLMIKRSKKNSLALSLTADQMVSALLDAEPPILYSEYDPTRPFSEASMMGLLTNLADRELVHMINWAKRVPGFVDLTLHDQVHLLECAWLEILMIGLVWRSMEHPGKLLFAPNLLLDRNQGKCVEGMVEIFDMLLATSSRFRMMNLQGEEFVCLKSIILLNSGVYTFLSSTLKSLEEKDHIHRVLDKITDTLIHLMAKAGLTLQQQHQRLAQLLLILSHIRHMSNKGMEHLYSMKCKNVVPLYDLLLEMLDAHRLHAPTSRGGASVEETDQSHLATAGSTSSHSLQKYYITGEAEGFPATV
Sequence of Androgen receptor (Homo sapiens) (P10275 whole entry, looked up): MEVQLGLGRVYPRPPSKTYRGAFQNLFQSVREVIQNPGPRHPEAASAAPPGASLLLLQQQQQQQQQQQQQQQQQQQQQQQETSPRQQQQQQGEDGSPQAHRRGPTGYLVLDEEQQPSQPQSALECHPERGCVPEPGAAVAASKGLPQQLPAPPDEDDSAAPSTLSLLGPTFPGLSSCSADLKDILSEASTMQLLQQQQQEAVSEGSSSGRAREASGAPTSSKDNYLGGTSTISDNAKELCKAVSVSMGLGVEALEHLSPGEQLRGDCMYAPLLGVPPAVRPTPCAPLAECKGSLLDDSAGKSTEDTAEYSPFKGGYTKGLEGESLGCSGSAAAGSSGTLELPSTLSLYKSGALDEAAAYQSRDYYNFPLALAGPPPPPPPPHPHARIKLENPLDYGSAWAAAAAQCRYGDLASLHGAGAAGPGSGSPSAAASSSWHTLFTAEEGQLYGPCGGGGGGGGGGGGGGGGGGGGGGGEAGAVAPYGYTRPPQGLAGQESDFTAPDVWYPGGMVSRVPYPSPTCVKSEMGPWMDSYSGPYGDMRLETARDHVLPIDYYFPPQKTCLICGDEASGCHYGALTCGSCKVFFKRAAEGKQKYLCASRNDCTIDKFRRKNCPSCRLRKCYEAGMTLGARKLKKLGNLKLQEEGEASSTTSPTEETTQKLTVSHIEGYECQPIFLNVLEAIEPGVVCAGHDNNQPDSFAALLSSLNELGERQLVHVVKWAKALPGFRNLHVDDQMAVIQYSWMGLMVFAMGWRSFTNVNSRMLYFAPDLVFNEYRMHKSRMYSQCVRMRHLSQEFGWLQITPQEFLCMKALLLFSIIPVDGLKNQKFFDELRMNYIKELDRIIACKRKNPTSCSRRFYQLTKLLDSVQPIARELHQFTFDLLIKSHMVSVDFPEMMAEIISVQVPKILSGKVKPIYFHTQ
Sequence of Aromatase (Homo sapiens) (P11511 whole entry, looked up): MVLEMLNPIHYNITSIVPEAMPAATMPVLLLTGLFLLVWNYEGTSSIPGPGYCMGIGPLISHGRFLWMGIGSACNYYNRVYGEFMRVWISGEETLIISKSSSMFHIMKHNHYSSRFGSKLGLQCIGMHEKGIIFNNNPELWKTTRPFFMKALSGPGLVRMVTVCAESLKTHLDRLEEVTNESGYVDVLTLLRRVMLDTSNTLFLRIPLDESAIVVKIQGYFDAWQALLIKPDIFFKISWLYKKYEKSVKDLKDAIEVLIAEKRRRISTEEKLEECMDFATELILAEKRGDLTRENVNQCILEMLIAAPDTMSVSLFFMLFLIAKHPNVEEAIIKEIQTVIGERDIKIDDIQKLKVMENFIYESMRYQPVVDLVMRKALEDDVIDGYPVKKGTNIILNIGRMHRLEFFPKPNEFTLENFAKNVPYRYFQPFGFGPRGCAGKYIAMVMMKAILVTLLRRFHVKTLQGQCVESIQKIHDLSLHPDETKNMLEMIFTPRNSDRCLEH

With `N#Cc1cccnc1`, the Potency result in assay [1], in [2], in assay [3], in assay [4], in assay [5] and in assay [6] was “inactive” each time. Moreover, the Potency entry in assay [7], in assay [8], in [9], in assay [10], in assay [11] and in [12] was “inactive” in each case. For the same compound, the Potency entry (in assay [13]; in [14]; in assay [15]; in the assay with Aromatase (Homo sapiens)) was “inactive” throughout.

Turning to `Nc1ccc2ccccc2c1`, the Potency entry in assay [1], in [2], in assay [4], in assay [5], in assay [6] and in assay [7] was “inactive” in each case. The Potency entry in [8], in assay [9], in [10], in assay [12], in assay [13] and in [15] was “inactive” throughout. Besides, the Potency result with Aromatase (Homo sapiens) was “inactive”. Further, the Potency entry in assay [3] was “inactive and 68.6 µM (active)”.

As for `CCOP(=S)(OCC)OP(=S)(OCC)OCC`, the Potency result in assay [1], in assay [2], in assay [4], in [5], in assay [16] and in assay [17] was “inactive” in each case. The Potency result in assay [6], in [19], in assay [7], in assay [8], in [9] and in assay [11] was “inactive” each time. Besides, the Potency entry (in [15]; with Aromatase (Homo sapiens)) was “inactive” throughout. In addition, in assay [18] (at 70.3 µM (top of the series)), the activity change was -0.0098% (inactive).

Turning to `O=C(O)c1nn(Cc2ccc(Cl)cc2Cl)c2ccccc12`, the Potency result in [1], in assay [2], in assay [4], in [5], in assay [16] and in assay [6] was “inactive” in each case. Also, the Potency result in assay [19], in assay [7], in assay [9], in [10], in [11] and in assay [14] was “inactive” throughout. For the same compound, the Potency entry (in assay [15]; with Aromatase (Homo sapiens)) was “inactive” throughout. Besides, the activity change in assay [18] (at 70.3 µM (top of the series)) is 1.75% (inactive) and 0.87% (inactive). Moreover, the Potency in assay [12] was 95.2 nM [inconclusive] (active) and inactive; in assay [13], 6.68 µM (active) and inactive.

Consider `CCCCC(C#N)(Cn1cncn1)c1ccc(Cl)cc1` (configuration not stated), for which the Potency result in [1], in assay [5], in assay [6], in assay [7], in [9] and in [10] was “inactive” each time. The Potency result in assay [11], in [12], in [13] and in assay [15] was “inactive” throughout. The Potency in [2] was 61.1 µM (active); in assay [3], 60.9 µM (active) and 19.3 µM (active); in assay [4], 60.9 µM (active); in [14] it was 30.5 µM (active) and 61.1 µM (active); with Aromatase (Homo sapiens) it was 4.84 µM (active) and 3.86 µM (active).

In the case of `O=P(OCCCl)(OCCCl)OCCCl`, the Potency entry in assay [1], in assay [2], in assay [3], in assay [4], in assay [5] and in assay [6] was “inactive” throughout. Besides, the Potency entry (in assay [7]; in assay [8]; in [9]; in [11]; in assay [15]; in the assay with Aromatase (Homo sapiens)) was “inactive” each time.

For the compound `c1ccc(C2CO2)cc1` (configuration not stated), the Potency result in assay [1], in [2], in assay [3], in assay [4], in [5] and in [6] was “inactive” each time. Also, the Potency result (in [7]; in [11]; in [15]; with Aromatase (Homo sapiens)) was “inactive” each time.

Take `COc1ccc(CO)cc1`: the Potency entry in [1], in [2], in assay [3], in assay [4], in [5] and in assay [6] was “inactive” each time. Moreover, the Potency result (in assay [7]; in assay [8]; in assay [9]; in [11]; in [15]; with Aromatase (Homo sapiens)) was “inactive” throughout.

Consider `C[N+](C)(C)CC(=O)[O-]`, for which the Potency result in assay [1], in assay [2], in assay [3], in [4], in assay [5] and in [6] was “inactive” each time. Further, the Potency entry in [7], in [9], in assay [10], in assay [11], in assay [12] and in assay [13] was “inactive” each time. Moreover, the Potency entry (in assay [14]; in [15]; with Aromatase (Homo sapiens)) was “inactive” each time.

As for `CNC(=S)S`, the Potency entry in assay [1], in assay [2], in assay [3], in assay [4], in assay [5] and in [6] was “inactive” throughout. Besides, the Potency result in [7], in assay [10], in assay [11], in assay [12], in assay [13] and in [14] was “inactive” in each case. The Potency entry (in [15]; with Aromatase (Homo sapiens)) was “inactive” in each case.

`ClC(Cl)(Cl)Br`: the Potency result in assay [1], in assay [2], in assay [3], in assay [4], in assay [5] and in assay [6] was “inactive” throughout. For the same compound, the Potency entry (in assay [7]; in [8]; in assay [9]; in assay [11]; in assay [15]; with Aromatase (Homo sapiens)) was “inactive” throughout.

For `C=CC(Cl)CCl` (configuration not stated), the Potency result in [1], in assay [2], in [4], in assay [5], in assay [16] and in assay [17] was “inactive” each time. For the same compound, the Potency entry in assay [6], in assay [19], in assay [7], in [8], in [9] and in assay [11] was “inactive” each time. In addition, the Potency entry (in assay [15]; with Aromatase (Homo sapiens)) was “inactive” each time. Also, in assay [18] (at 95 µM (top of the series)), the activity change is -0.5% (inactive) and 0.488% (inactive).

For the compound `C[N+](C)(C)CC(=O)O`, the Potency result in assay [1], in assay [2], in [3], in assay [4], in assay [5] and in assay [6] was “inactive” throughout. Also, the Potency result in assay [7], in assay [9], in [10], in assay [11], in assay [12] and in assay [13] was “inactive” in each case. The Potency result (in assay [14]; in [15]; in the assay with Aromatase (Homo sapiens)) was “inactive” each time.
